Screening data as filed in PubChem BioAssay.
Shown are actives, neighbours in structure and some others; about 1.9% of the full set was active somewhere.
26S disassembly: blocks ATP-dependent breakdown of the yeast 26S proteasome; anti-FLAG beads, GFP-proteasome disassembly, flow cytometry; inhibition of disassembly, % (concentration not given with the values); hit rate 0.2% among 24,000; AID 751;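 active = inhibition of disassembly above about 33%, limit read from the data; inconclusive = likely self-fluorescent, control bead median signal at least 40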;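 also: higher percent means more bead fluorescence retained so stronger block of disassembly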
VLA-4 antagonist: inhibition of LDV-FITC ligand binding to human VLA-4 integrin; inhibition, % at 10 µM (by protocol); hit rate 0.2% among 24,000; AID 529; Jurkat cells, LDV-FITC binding with Mn2+, flow cytometry; 100% = Mn2+-driven binding gain fully reversed; P13612;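 active = inhibition above 50%; inconclusive = compound itself fluorescent, judged against control cell fluorescence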
Jurkat autofluor: counter-screen for VLA-4 integrin: compound autofluorescence in Jurkat cells; hit rate 0.61% among 24,000; fluorescence ratio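 (tested at 10 µM compound in the well)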; flow cytometry; hits give high values; 1 = vehicle-only cell background; AID 576;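 active = fluorescence ratio above 2.44, which is 1 plus 3 SD of all ratios; inconclusive = signal too bright to measure linearly, ratio around 10 or more; inactive = fluorescence ratio below 2.44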;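 also: green fluorescence of cells measured with 488 nm excitation and 530 nm emission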
FPR ligand: ligands of human FPR, also counter-screen for FPRL1 ligands; P21462; FPR-expressing cells, fluorescent ligand binding, flow cytometry; hit rate 0.74% among 24,000; inhibition, % (test concentration not listed)
Target sequence (P21462 whole entry, looked up): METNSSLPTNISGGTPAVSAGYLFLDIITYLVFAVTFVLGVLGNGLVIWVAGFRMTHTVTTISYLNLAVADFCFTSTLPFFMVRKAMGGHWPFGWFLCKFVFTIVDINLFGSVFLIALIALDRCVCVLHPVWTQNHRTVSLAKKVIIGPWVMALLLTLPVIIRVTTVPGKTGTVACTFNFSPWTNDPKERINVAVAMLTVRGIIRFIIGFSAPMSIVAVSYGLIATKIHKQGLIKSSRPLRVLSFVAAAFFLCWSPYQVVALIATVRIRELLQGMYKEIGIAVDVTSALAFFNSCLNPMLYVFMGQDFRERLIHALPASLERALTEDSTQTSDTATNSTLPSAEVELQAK
VLA-4 allo ag: allosterically activates the human VLA-4 integrin | AID 528 | activation, % at 10 µM (by protocol) | Jurkat cells, LDV-FITC binding, flow cytometry | P13612 | 24,000 tested, under 10 active;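 active = fluorescent ligand binding to cells raised by more than 40% of the manganese-induced maximum; inconclusive = compound's own fluorescence above 85% of the ligand control signal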
FPRL1 binder: human FPRL1 ligand, with FPR counter-screen; P25090; FPRL1-expressing cells, fluorescent ligand binding inhibition, flow cytometry; AID 441; hit rate 0.3% among 24,000; inhibition, % (no concentration beside the values)
Target sequence (P25090 whole entry, looked up): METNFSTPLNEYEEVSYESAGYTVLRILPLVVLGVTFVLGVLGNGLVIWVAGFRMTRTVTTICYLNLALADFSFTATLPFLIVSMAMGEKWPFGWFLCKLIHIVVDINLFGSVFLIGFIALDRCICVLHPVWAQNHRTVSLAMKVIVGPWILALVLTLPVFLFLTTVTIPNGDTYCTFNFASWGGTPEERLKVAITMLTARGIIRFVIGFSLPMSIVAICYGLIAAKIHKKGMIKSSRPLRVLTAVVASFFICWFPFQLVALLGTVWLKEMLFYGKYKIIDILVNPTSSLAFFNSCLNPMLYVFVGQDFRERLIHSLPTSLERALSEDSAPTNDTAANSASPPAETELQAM
Large screens that a line does not name were inactive. Rule as the data show it, unless noted: active = inhibition above about 30%; inconclusive = no clear call, values can overlap the other calls; inactive = below that.

c1ccc2c(c1)nc(NCC1CCCO1)c1nnnn12 (centres undefined)	VLA-4 antagonist inconclusive, Jurkat autofluor 5, VLA-4 allo ag inconclusive
CC1(C)COCN1S(=O)(=O)c1ccc(C(=O)Nc2nnc(-c3ccc(Cl)s3)o2)cc1	none
COc1ccccc1-n1c(SCC(N)=O)nnc1-c1ccccc1	none
CCOC(=O)NC(CC(=O)O)c1ccc(OCC)cc1 (centres undefined)	none
CCCn1c(CNC(=O)Cc2ccccc2)nc2ccccc21	none
Cc1ccccc1C1CC(c2ccccc2OC(F)F)Nc2ncnn21 (centres undefined)	none
CCOc1ccc(Cn2nnc(C(=O)NCc3ccc(OC)cc3)c2N)cc1	none
CC(=O)C1=C(C)N=c2s/c(=C/c3ccc4c(c3)OCO4)c(=O)n2C1c1ccc(N(C)C)cc1 (centres undefined)	VLA-4 antagonist inconclusive, Jurkat autofluor 8.5, FPR ligand inconclusive, VLA-4 allo ag inconclusive
CC1=C(C)C(=O)C(CCCCC#CCCCC#CCO)=C(C)C1=O	none
CCC1CCCCN1c1nc(-c2ccncc2)nc2ccccc12 (centres undefined)	none
FC(F)(F)c1ccc(N2CCOCC2)c(Nc2nc3ccccc3n3cnnc23)c1	VLA-4 antagonist inconclusive, Jurkat autofluor 2.7, VLA-4 allo ag inconclusive
Cc1ccc(C2C3=C(CC(C)(C)CC3=O)Nc3[nH]c(=S)[nH]c(=O)c32)cc1 (centres undefined)	FPR ligand 35
CCOC(=O)N1CCN(c2c(NCCN(C)Cc3ccccc3)c(=O)c2=O)CC1	none
CCCCC1(Cc2ccc([N+](=O)[O-])cc2)C(=O)N(c2ccccc2)N(c2ccccc2)C1=O	none (no result: 26S disassembly, Jurkat autofluor, FPR ligand, FPRL1 binder)
Cc1ccc(OCCNC(=O)c2ccccc2N)cc1	none
O=C(NCc1ccc2c(c1)OCO2)C1CCC(CNc2c(N3CCCC3)c(=O)c2=O)CC1 (centres undefined)	none
O=C(c1ccc(Cl)cc1)N(Cc1cccs1)C1CCS(=O)(=O)C1 (centres undefined)	FPRL1 binder 46
O=C1c2ccccc2-c2nc3ncnn3c(-c3ccccc3Cl)c21	VLA-4 antagonist inconclusive, Jurkat autofluor 3.7, VLA-4 allo ag inconclusive
CCOc1ccc(/C(O)=C2/C(=O)C(=O)N(CC3CCCO3)C2c2ccc(C)o2)cc1 (centres undefined)	none (no result: 26S disassembly, VLA-4 antagonist, Jurkat autofluor, VLA-4 allo ag)
CCOc1ccc(C(CC(=O)O)NC(=O)C23CC4CC(CC(C4)C2)C3)cc1 (centres undefined)	VLA-4 antagonist 111 (no result: 26S disassembly, FPR ligand, FPRL1 binder)
COc1ccc(-c2cc(C(F)(F)F)nc(N3CCN(c4ccccc4)CC3)n2)cc1OC	FPR ligand 68
Cc1nn(Cc2ccccc2Cl)c(C)c1NC(=O)C1C2CCC(O2)C1C(=O)O (centres undefined)	none
CCCOc1ccc(C(CC(=O)O)NS(=O)(=O)c2ccc(NC(C)=O)cc2)cc1 (centres undefined)	none
COc1ccc(-c2cc(C(F)(F)F)nc(N3CCCCC3)n2)cc1OC	FPRL1 binder 33
COC(=O)c1ccc(C(=O)OC)c(NC(=O)c2oc(C)nc2C)c1	none
CCCCCNC(=O)CCCCn1c(=O)[nH]c2cc(OCC)c(OCC)cc2c1=O	VLA-4 antagonist 78
Cc1ccc(N2C(N)=NC(N)=NC2(C)C)c(C)c1	none
CCCOc1ccc(C(CC(=O)O)NC(=O)c2ccc3c(c2)OCO3)cc1 (centres undefined)	VLA-4 antagonist 88
CCN(CC)CCCN1C(=O)C(=O)/C(=C(/O)c2ccc(Cl)cc2)C1c1ccccn1 (centres undefined)	none (no result: 26S disassembly, VLA-4 antagonist, Jurkat autofluor, VLA-4 allo ag)
CCOc1ccc(/C(O)=C2/C(=O)C(=O)N(CC3CCCO3)C2c2ccco2)cc1 (centres undefined)	FPR ligand 48 (no result: 26S disassembly, VLA-4 antagonist, Jurkat autofluor, VLA-4 allo ag)
CC(C)(C)NC(=O)C1CCCN(S(=O)(=O)c2cccc3cccnc23)C1 (centres undefined)	FPR ligand 35
Cn1cccc1Cc1nnc(SCC(=O)Nc2nccs2)n1CCc1ccccc1	none
CCCCn1c(NC(=O)CC)c(C#N)c2nc3ccccc3nc21	VLA-4 antagonist inconclusive, Jurkat autofluor 3.1, FPR ligand 48, VLA-4 allo ag inconclusive
CCOC(=O)Cn1c(=O)oc2cc(S(=O)(=O)Nc3c(C)cc(C)cc3C)ccc21	VLA-4 antagonist inconclusive, Jurkat autofluor 6, VLA-4 allo ag inconclusive
CC(=O)OCCNc1cc(N2CCN(C)CC2)c2noc3c2c1C(=O)c1ccccc1-3	FPRL1 binder 53
CCOC(=O)Cc1cc(=O)n2[nH]c(C)c(-c3ccc(OC)cc3)c2n1	FPR ligand 44
CCSc1nnc(NC(=O)CSc2nnc(Cc3cccn3C)n2CCc2ccccc2)s1	FPR ligand 34
COc1ccc(-c2cc(C(F)(F)F)nc(N3CCN(C)CC3)n2)cc1OC	none (no result: 26S disassembly, VLA-4 antagonist, Jurkat autofluor, VLA-4 allo ag)
COc1cccc2c1OC1(C)CC2NC(=O)N1c1cccc(C(=O)N2CCN(c3ccccn3)CC2)c1 (centres undefined)	none
O=C1c2ccccc2-c2nccnc21	none
CCCCC1C(=O)N(c2ccccc2)N(c2ccccc2)C1=O	VLA-4 antagonist 80, FPR ligand 50
CC(=O)Nc1ccc(N=Cc2ccc[nH]2)cc1	none
CCN(CCCc1ccccc1)CCCc1ccccc1	FPR ligand 54
CN1CC=C2C(C#N)=C(N)C(C#N)(C#N)C(Cc3ccccc3)C2C1 (centres undefined)	VLA-4 antagonist inconclusive, Jurkat autofluor 2.6, VLA-4 allo ag inconclusive
COc1ccccc1N1CCN(c2nc(-c3ccccc3)cc(C(F)(F)F)n2)CC1	none (no result: FPRL1 binder)
S=C(NCC1CCCO1)n1nnc2ccccc21 (centres undefined)	none
CCOC(=O)Cn1c(=O)oc2cc(S(=O)(=O)N3CCCC(C(=O)OCC)C3)ccc21 (centres undefined)	VLA-4 antagonist inconclusive, Jurkat autofluor 3.1, VLA-4 allo ag inconclusive
CCOC(=O)Cn1c(=O)oc2cc(S(=O)(=O)NCc3ccccn3)ccc21	VLA-4 antagonist inconclusive, Jurkat autofluor 3.6, VLA-4 allo ag inconclusive
CCCCn1c(NC(=O)c2ccccc2Cl)c(C#N)c2nc3ccccc3nc21	none (no result: 26S disassembly, VLA-4 antagonist, Jurkat autofluor, VLA-4 allo ag)
COc1ccc(C2C(C(C)=O)=C(C)N=c3s/c(=C/c4ccc5c(c4)OCO5)c(=O)n32)cc1 (centres undefined)	none
CC(C)(C)OC(=O)N1CC=C2C(C#N)=C(N)C(C#N)(C#N)C(c3cccs3)C2C1 (centres undefined)	VLA-4 antagonist inconclusive, VLA-4 allo ag inconclusive
CC(C)CCNC(=O)NC(=O)COc1ccccc1C#N	none
CCOC(=O)Cc1cc(=O)n2[nH]c(C)c(-c3ccc(Cl)cc3)c2n1	FPR ligand 54 (no result: 26S disassembly, VLA-4 antagonist, Jurkat autofluor, VLA-4 allo ag)
CN(C(=O)COC(=O)C1CCN(S(=O)(=O)c2cccs2)CC1)C1CCS(=O)(=O)C1 (centres undefined)	none
C=CCSc1nnc(NC(=O)c2ccc(S(=O)(=O)NCC3CCCO3)cc2)s1 (centres undefined)	none
